From the supplement of paper PMC10849652
Targets with a hit are over-represented here; the source holds about 8,800 in all. About 0.5% of all pairs of compound and target were hits.

Legend:
Assay in all cases: log2 fold change, soluble protein after heating vs DMSO (PISA); higher = thermal stabilisation; K562 lysate, 10 uM; active = over 0.2 and 3.5 SD of the protein, either way, in both replicates (recomputed)
alvocidib = compound: CN1CC[C@H](c2c(O)cc(O)c3c(=O)cc(-c4ccccc4Cl)oc23)[C@H](O)C1 [alvocidib]
Summary of the method: (§1)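 The values are log-two fold changes in thermal stability compared with solvent controls and come from duplicates. They were obtained by TMTpro 16plex LC-MS/MS, with channel sums equalised, on the supernatant after 21,000xg for 90 min. That supernatant came from crude K562 extract at 1 mg/mL protein treated with 10 μM compound for 30 min, heated for 3 min across 48°C-58°C, pooled and brought to 0.5% NP-40 at 4°C.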

Tubastatin A = compound: CN1CCc2c(c3ccccc3n2Cc2ccc(C(=O)NO)cc2)C1 [Tubastatin A]
Summary of the method: as §1

[1] = compound: CNC(=O)C1=CC=CC=C1NC2=NC(=NC=C2Cl)NC3=C(C=C(C=C3)N4CCOCC4)OC
Summary of the method: as §1

defactinib = compound: CNC(=O)c1ccc(Nc2ncc(C(F)(F)F)c(NCc3nccnc3N(C)S(C)(=O)=O)n2)cc1 [defactinib]
Summary of the method: as §1

[2] = compound: CNc1nc(-c2ccc3c(N)n[nH]c3c2)cc(N2C[C@@H](C(=O)NC3CCCCC3)CC[C@H]2C)n1
Summary of the method: as §1

encorafenib = compound: COC(=O)N[C@@H](C)CNc1nccc(-c2cn(C(C)C)nc2-c2cc(Cl)cc(NS(C)(=O)=O)c2F)n1 [encorafenib]
Summary of the method: as §1

[3] = compound: COC(=O)[C@H](CCSC)NC(=O)C1=C(C=C(C=C1)NC[C@H](CS)N)C2=CC=CC=C2
Summary of the method: as §1

alisertib = compound: COc1cc(Nc2ncc3c(n2)-c2ccc(Cl)cc2C(c2c(F)cccc2OC)=NC3)ccc1C(=O)O [alisertib]
Summary of the method: as §1

[4] = compound: COc1cc2nc(-c3cc(F)ccc3O)nc(N[C@@H]3CNC[C@H]3C(C)(C)O)c2cc1OC
Summary of the method: as §1

gefitinib = compound: COc1cc2ncnc(Nc3ccc(F)c(Cl)c3)c2cc1OCCCN1CCOCC1 [gefitinib]
Summary of the method: as §1

Measured: log2 fold change

KIFC1 (UniProt Q9BW19)
UniProt Q9BW19, sequence (Q9BW19 whole entry, looked up): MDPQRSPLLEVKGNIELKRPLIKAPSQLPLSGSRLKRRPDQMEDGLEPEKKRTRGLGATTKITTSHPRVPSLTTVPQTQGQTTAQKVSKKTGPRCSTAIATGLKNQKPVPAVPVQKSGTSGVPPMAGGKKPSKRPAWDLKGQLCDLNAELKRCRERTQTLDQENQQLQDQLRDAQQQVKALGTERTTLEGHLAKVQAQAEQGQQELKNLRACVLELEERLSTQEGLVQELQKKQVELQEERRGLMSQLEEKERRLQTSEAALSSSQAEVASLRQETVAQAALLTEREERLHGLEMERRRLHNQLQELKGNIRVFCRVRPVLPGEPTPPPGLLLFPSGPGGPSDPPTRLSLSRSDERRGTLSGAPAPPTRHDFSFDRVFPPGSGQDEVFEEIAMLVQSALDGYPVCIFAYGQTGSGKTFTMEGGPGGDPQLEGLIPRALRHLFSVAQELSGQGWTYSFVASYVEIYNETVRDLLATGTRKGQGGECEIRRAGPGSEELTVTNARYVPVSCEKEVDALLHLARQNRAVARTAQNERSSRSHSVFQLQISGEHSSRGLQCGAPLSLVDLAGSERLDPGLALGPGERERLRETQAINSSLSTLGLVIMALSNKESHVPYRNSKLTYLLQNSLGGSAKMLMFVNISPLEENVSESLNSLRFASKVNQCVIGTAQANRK
inactive: alvocidib -0.022 | Tubastatin A -0.15 | [1] -0.013 | defactinib -0.003 | [2] 0.024 | encorafenib -0.03 | [3] 0.14 | alisertib 0.011 | [4] 0.008 | gefitinib -0.01

MAP2K5 (UniProt Q13163)
inactive: alvocidib 0.067 | Tubastatin A -0.033 | [1] 0.086 | defactinib -0.026 | [2] 0.329 | encorafenib 0.149 | [3] -0.15 | alisertib -0.016 | [4] 0.054 | gefitinib 0.155

MED16 (UniProt Q9Y2X0)
UniProt Q9Y2X0, sequence (Q9Y2X0 whole entry, looked up): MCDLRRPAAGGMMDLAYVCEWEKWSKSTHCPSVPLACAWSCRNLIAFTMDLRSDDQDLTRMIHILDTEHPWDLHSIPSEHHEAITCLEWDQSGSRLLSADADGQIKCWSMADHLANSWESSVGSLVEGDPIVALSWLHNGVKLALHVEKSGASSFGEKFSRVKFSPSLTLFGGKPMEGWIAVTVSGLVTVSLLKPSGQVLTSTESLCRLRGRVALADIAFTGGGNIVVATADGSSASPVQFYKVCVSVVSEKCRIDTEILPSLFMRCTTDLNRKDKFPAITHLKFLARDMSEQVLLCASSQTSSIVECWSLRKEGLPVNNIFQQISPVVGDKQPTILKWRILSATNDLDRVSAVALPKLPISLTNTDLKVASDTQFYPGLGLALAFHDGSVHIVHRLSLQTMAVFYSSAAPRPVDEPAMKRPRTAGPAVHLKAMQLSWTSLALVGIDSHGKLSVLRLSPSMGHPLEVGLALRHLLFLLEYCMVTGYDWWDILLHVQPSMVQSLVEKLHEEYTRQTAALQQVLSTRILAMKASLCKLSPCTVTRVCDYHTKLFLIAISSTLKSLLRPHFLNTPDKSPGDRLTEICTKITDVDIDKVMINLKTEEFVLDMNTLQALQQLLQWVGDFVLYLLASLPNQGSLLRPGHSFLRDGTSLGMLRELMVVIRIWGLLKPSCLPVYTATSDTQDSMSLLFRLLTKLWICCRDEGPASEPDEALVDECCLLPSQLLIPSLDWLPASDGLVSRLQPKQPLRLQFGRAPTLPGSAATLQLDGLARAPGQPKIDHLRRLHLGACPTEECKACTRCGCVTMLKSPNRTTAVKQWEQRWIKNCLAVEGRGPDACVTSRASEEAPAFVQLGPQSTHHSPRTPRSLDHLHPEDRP
inactive: alvocidib 0.01 | Tubastatin A -0.093 | [1] 0.02 | defactinib -0.014 | [2] 0.004 | encorafenib -0.011 | [3] 0.038 | alisertib -0.015 | [4] -0.004 | gefitinib 0.019

MPP5 (UniProt Q8N3R9)
inactive: alvocidib 0.066 | Tubastatin A -0.08 | [1] -0.051 | defactinib 0.034 | [2] 0.045 | encorafenib 0.073 | [3] 0.114 | alisertib -0.217 | gefitinib -0.139

MAP4K2 (UniProt Q12851)
inactive: alvocidib 0.111 | Tubastatin A -0.189 | [1] -0.02 | defactinib 0.086 | [2] 0.055 | encorafenib -0.183 | [3] -0.234 | [4] 0.219

LYN (UniProt P07948)
inactive: alvocidib 0.026 | Tubastatin A -0.046 | [1] 0.203 | defactinib 0.076 | [2] -0.092 | encorafenib -0.01 | [3] -0.072 | alisertib 0.171 | [4] 0.26 | gefitinib -0.006

MED25 isoform 3 (UniProt Q71SY5)
inactive: alvocidib 0 | Tubastatin A 0.056 | [1] -0.033 | [2] -0.022 | encorafenib -0.123 | [3] 0.005 | alisertib 0.125 | [4] 0.01 | gefitinib -0.029

MOSPD2 (UniProt Q8NHP6)
inactive: alvocidib -0.028 | Tubastatin A -0.034 | [1] -0.03 | defactinib 0.11 | [2] -0.015 | encorafenib 0.053 | [3] -0.026 | alisertib 0.125 | [4] -0.027 | gefitinib -0.039

MAP4K5 (UniProt Q9Y4K4)
UniProt Q9Y4K4, sequence (Q9Y4K4 whole entry, looked up): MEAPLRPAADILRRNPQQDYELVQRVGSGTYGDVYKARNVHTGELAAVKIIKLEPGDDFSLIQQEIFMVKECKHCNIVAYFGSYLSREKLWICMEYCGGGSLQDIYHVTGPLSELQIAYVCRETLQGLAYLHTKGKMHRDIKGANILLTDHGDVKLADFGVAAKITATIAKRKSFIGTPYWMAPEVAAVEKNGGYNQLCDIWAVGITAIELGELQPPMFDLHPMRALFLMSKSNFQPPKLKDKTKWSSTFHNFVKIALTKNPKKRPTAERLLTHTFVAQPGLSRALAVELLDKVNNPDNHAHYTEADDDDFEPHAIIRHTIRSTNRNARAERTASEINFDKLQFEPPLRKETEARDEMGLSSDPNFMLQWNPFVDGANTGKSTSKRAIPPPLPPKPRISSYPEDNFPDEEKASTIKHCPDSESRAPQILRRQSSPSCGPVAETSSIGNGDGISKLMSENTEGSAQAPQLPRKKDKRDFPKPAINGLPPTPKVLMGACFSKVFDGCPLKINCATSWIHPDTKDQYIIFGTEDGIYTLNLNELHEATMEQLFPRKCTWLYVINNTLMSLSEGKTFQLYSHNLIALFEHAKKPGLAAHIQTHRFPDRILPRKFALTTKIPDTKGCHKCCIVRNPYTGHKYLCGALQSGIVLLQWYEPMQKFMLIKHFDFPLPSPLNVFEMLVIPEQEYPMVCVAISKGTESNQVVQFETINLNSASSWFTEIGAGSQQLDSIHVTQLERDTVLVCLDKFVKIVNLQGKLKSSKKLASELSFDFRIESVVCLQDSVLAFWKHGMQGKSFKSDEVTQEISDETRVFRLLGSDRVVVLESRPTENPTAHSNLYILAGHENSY
inactive: alvocidib 0.045 | Tubastatin A -0.021 | [1] 0.068 | defactinib 0.125 | [2] -0.006 | encorafenib 0.009 | [3] -0.191 | alisertib -0.027 | [4] 0.189 | gefitinib 0.086

MAN2B2 (UniProt Q9Y2E5)
inactive: alvocidib 0.199 | Tubastatin A 0.029 | [1] -0.006 | [2] 0.059 | encorafenib -0.004 | [3] 0.073 | alisertib 0.032 | [4] 0.049 | gefitinib -0.017

KIF26A (UniProt Q9ULI4)
active: Tubastatin A 0.566
inactive: alvocidib 0.022 | [1] -0.149 | defactinib -0.105 | [2] -0.021 | encorafenib -0.052 | [3] 0.035 | alisertib 0.004 | gefitinib 0.056

LIMS1 isoform 3 (UniProt P48059)
inactive: alvocidib -0.014 | Tubastatin A 0.034 | [1] 0.017 | defactinib 0.048 | [2] 0.02 | encorafenib 0.004 | [3] -0.118 | alisertib 0.011 | [4] -0.003 | gefitinib -0.097

MEGF8 (UniProt Q7Z7M0)
inactive: alvocidib 0.03 | Tubastatin A 0.156 | [1] 0.058 | [2] -0.051 | encorafenib -0.01 | [3] 0.131

MOCS3 (UniProt O95396)
UniProt O95396, sequence (O95396 whole entry, looked up): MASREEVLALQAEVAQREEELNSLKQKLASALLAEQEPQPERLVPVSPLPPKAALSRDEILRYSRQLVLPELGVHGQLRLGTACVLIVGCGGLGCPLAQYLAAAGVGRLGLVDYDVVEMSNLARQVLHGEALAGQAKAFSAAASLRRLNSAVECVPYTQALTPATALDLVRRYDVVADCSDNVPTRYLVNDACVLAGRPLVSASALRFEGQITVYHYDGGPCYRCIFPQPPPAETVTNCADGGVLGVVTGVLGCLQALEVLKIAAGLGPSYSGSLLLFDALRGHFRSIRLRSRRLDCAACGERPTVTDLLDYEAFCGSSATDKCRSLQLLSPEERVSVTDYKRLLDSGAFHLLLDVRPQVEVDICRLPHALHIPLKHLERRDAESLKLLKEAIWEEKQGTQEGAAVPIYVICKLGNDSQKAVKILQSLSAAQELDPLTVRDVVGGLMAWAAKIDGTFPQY
inactive: alvocidib -0.213 | Tubastatin A -0.082 | [1] 0.111 | defactinib -0.161 | [2] -0.008 | encorafenib 0.056 | [3] -0.094 | alisertib 0.031 | gefitinib -0.231

LETM1 (UniProt O95202)
inactive: alvocidib -0.046 | Tubastatin A -0.033 | [1] 0.018 | defactinib -0.007 | [2] -0.027 | encorafenib -0.001 | [3] -0.018 | alisertib -0.022 | [4] -0.166 | gefitinib -0.04

KSR1 (UniProt Q8IVT5)
UniProt Q8IVT5, sequence (Q8IVT5 whole entry, looked up): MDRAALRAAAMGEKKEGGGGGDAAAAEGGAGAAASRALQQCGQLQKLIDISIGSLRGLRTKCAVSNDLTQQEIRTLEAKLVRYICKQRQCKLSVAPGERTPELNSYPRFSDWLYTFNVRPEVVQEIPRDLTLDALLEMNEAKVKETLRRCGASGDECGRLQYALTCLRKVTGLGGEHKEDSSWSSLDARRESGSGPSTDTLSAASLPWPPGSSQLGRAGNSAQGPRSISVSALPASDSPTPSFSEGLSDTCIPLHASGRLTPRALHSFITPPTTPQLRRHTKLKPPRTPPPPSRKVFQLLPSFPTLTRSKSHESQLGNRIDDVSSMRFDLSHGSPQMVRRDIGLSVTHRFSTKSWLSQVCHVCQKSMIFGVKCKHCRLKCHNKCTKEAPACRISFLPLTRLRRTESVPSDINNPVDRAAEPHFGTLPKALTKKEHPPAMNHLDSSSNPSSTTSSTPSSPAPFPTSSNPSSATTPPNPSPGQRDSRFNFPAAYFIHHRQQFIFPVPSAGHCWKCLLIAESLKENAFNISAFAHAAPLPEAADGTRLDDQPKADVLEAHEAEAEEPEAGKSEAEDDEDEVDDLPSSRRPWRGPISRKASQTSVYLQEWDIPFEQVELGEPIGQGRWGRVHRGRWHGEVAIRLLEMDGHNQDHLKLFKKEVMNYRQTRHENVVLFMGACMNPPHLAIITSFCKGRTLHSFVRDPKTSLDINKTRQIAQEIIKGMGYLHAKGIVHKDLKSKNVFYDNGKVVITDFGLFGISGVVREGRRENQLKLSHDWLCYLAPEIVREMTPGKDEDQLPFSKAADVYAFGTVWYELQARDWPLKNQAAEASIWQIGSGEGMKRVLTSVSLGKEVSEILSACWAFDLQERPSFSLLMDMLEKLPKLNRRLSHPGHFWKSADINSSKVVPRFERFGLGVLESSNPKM
inactive: alvocidib 0.214 | Tubastatin A -0.086 | [1] -0.042 | defactinib -0.045 | [2] -0.038 | encorafenib 0.075 | [3] 0.257 | alisertib 0.028 | [4] 0.115 | gefitinib -0.016

MAP4 (UniProt E7EVA0)
inactive: alvocidib -0.074 | Tubastatin A 0.1 | [1] 0 | defactinib 0.01 | [2] 0.037 | encorafenib -0.04 | [3] -0.117 | alisertib -0.028 | [4] 0.054 | gefitinib 0.098

MAST4 (UniProt O15021)
inactive: alvocidib 0.042 | Tubastatin A -0.11 | [1] 0.394 | defactinib 0.282 | [2] -0.173 | encorafenib -0.036 | [3] 0.006 | alisertib -0.043 | [4] 0.032 | gefitinib -0.066

KIF2A isoform 4 (UniProt O00139)
inactive: alvocidib 0 | Tubastatin A -0.148 | [1] 0.005 | defactinib 0.01 | [2] -0.024 | encorafenib 0.012 | [3] 0.093 | alisertib 0.004 | [4] -0.014 | gefitinib 0.011

KLC2 (UniProt Q9H0B6)
UniProt Q9H0B6, sequence (Q9H0B6 whole entry, looked up): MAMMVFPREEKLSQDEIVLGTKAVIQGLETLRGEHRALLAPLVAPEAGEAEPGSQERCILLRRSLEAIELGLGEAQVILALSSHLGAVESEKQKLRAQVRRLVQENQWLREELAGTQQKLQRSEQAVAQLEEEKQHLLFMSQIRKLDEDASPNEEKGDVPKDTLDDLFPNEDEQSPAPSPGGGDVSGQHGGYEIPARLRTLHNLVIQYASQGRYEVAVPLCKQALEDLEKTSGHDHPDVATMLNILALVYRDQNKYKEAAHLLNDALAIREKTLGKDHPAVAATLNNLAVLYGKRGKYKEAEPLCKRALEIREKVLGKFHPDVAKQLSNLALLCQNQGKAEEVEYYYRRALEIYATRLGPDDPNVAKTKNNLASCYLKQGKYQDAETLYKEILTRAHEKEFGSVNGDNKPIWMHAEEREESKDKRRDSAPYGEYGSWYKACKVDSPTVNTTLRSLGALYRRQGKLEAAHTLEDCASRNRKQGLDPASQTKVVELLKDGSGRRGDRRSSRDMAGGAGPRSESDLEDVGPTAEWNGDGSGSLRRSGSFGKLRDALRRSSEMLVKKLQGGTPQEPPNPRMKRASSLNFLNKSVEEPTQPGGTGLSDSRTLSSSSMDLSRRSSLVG
inactive: alvocidib -0.034 | Tubastatin A -0.072 | [1] 0.004 | defactinib -0.048 | [2] -0.006 | encorafenib 0.01 | [3] 0.043 | alisertib -0.038 | [4] 0.001 | gefitinib -0.098

LYAR (UniProt Q9NX58)
inactive: alvocidib 0.072 | Tubastatin A 0.018 | [1] 0.006 | defactinib 0.014 | [2] -0.002 | encorafenib -0.005 | [3] 0.021 | alisertib 0.005 | [4] -0.001 | gefitinib -0.043

MRPL12 (UniProt P52815)
inactive: alvocidib 0.066 | Tubastatin A 0.117 | [1] 0.06 | defactinib 0.096 | [2] 0.037 | encorafenib 0.003 | [3] -0.079 | alisertib 0.115 | [4] -0.01 | gefitinib -0.153

LBR (UniProt Q14739)
UniProt Q14739, sequence (Q14739 whole entry, looked up): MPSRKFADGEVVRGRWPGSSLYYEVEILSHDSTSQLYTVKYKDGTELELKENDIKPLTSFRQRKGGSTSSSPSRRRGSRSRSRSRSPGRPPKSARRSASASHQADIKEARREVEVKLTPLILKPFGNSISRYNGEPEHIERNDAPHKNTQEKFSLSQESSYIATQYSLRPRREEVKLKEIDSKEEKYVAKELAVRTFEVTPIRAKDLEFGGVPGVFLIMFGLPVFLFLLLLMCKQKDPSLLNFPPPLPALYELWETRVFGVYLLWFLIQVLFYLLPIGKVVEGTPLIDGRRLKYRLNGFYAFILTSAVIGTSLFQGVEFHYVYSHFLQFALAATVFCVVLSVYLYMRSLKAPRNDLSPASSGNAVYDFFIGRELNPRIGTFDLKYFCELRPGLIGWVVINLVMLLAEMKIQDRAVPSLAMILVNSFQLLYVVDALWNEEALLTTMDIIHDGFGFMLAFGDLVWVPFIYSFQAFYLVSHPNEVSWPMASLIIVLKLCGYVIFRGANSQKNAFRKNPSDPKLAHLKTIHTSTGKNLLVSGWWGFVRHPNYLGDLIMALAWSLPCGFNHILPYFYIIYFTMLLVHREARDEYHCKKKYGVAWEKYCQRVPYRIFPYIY
inactive: alvocidib 0.072 | Tubastatin A 0.025 | [1] -0.063 | defactinib 0.04 | [2] -0.002 | encorafenib -0.021 | [3] 0.027 | alisertib 0.071 | [4] 0.001 | gefitinib -0.094

MAPK3 (UniProt P27361)
active: [1] 0.29
inactive: alvocidib 0.018 | Tubastatin A 0.037 | defactinib 0.061 | [2] 0.079 | encorafenib -0.035 | [3] 0.05 | alisertib -0.028 | [4] 0.052 | gefitinib -0.018

KRI1 (UniProt Q8N9T8)
inactive: alvocidib 0.017 | Tubastatin A -0.113 | [1] 0.016 | defactinib 0.019 | [2] -0.012 | encorafenib 0.038 | [3] 0.009 | alisertib 0.042 | gefitinib -0.106

MAST2 (UniProt Q6P0Q8)
inactive: alvocidib -0.096 | Tubastatin A -0.06 | [1] 0.219 | defactinib -0.009 | [2] -0.009 | encorafenib 0.114 | [3] 0.078 | [4] -0.002

MRPL35 (UniProt Q9NZE8)
inactive: alvocidib 0.057 | Tubastatin A -0.226 | [1] 0.01 | defactinib 0.014 | [2] 0.033 | alisertib 0.01 | [4] -0.072 | gefitinib 0.009

MARK2 (UniProt E9PC69)
inactive: alvocidib -0.032 | Tubastatin A -0.049 | [1] -0.187 | defactinib -0.087 | [2] 0.056 | encorafenib 0.181 | [3] 0.211 | alisertib 0.021 | [4] 0.01 | gefitinib -0.03

LRWD1 (UniProt Q9UFC0)
inactive: alvocidib 0.027 | Tubastatin A -0.2 | [1] -0.049 | defactinib 0.059 | [2] -0.051 | encorafenib 0.01 | [3] 0.11 | alisertib -0.001 | [4] 0.017 | gefitinib -0.024

KNL1 (UniProt Q8NG31)
inactive: alvocidib -0.008 | Tubastatin A -0.073 | [1] 0.024 | defactinib -0.007 | [2] 0.018 | encorafenib 0.043 | [3] 0.055 | alisertib -0.032 | [4] 0.004 | gefitinib 0.008
